The values below come from PubChem BioAssay AID588511 (Johns Hopkins Ion Channel Center, 2011).

Among all 310,000 compounds or so, about 3,600 (1.2%) were called active.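 The calls were made as follows: active = ratio plate-corrected score three or more library SD toward inhibition, starting fluorescence score within five deviations; inactive = the rest.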 This excerpt belongs to a sample that is enriched for actives.

The target of the assay is Anoctamin-1 (Mus musculus) (UniProt Q8BHY3). As to the kind of experiment: blockers of mouse ANO1 Ca-activated Cl channel – cell-based, HTS, primary screen (AID 588511).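 As to normalized B-score (activity score, 25-100; higher = stronger inhibition): score derived from kinetic fluorescence span divided by baseline fluorescence per well.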 Particulars: HEK293 TMEM16A/YFP iodide influx fluorescence, ionomycin; at 10 µM.
Sequence of Anoctamin-1 (Mus musculus) (Q8BHY3 whole entry, looked up): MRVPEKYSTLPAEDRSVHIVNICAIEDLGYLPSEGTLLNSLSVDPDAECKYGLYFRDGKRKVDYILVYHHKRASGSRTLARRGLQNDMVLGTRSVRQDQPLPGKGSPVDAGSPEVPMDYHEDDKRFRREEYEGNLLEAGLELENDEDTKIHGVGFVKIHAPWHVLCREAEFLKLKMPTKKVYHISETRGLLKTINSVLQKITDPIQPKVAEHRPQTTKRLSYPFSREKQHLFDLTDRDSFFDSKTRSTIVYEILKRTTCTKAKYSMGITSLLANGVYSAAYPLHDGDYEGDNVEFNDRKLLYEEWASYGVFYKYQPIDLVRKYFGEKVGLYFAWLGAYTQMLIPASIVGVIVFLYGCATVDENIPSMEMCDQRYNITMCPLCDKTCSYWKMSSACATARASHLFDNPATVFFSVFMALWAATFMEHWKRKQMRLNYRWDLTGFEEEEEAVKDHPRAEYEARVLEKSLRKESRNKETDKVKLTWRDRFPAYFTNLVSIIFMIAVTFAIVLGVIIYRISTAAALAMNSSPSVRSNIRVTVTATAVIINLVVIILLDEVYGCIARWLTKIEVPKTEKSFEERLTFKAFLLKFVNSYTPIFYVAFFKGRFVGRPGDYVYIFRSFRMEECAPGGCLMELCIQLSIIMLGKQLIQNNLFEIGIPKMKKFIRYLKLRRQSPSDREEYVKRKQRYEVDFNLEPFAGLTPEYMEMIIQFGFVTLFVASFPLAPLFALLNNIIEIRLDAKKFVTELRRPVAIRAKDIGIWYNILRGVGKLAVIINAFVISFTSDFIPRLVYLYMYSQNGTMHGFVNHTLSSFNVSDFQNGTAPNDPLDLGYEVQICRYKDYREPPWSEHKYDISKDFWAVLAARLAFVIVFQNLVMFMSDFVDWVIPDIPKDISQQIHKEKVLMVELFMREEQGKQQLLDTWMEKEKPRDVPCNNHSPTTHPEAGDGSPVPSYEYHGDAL
Consider `CCN(CC)C(=O)c1ccc(NC(=O)c2cc(-n3cnnc3)ccc2Cl)cc1`, for which the normalized B-score (activity score, 25-100; higher = stronger inhibition) was 100 (active). The entry for `Cc1ccc(P(=S)(c2ccc(C)o2)N2CCOCC2)o1` is “inactive”; for `CCCCn1c(=O)c(C(=O)Nc2ccccc2Cl)c(O)c2ccccc21` it is “inactive”. The entry for `O=[N+]([O-])c1ccc(C2C3C(c4ccccc4)=NC4(CCCCC4)N32)cc1` (stereo not given) is “inactive”; for `CCCCCCCCCCCCn1ccc(=N)cc1` it is 25 (active); for `CCN(CC)P(=O)(Oc1cccc(C)c1)N(CC)CC` it is “inactive”.

Regarding `c1ccc(CCNC2CCCCCC2)cc1`, the normalized B-score (activity score, 25-100; higher = stronger inhibition) result is “inactive”. The entry for `COc1ccccc1NC(=O)N1C[C@@H]2C[C@@H](C1)c1cccc(=O)n1C2` is “inactive”. The figure for `CCOc1cccc(=NC2CCCCC2)c2c(C)[nH]c(C)c12` is 25 (active).

Regarding `CN(C)S(=O)(=O)c1cc(C(=O)N2CCC(C(=O)O)(c3ccccc3)CC2)ccc1Cl`, the normalized B-score (activity score, 25-100; higher = stronger inhibition) entry is “inactive”.

As for `CCN(CC)C(=O)c1ccc(NC(=O)c2sccc2-c2ccccc2)cc1`, the normalized B-score (activity score, 25-100; higher = stronger inhibition) entry is “inactive”. The figure for `CCCCCn1c(=O)c(C(=O)NCc2ccccn2)c(O)c2ccccc21` is 25 (active); for `CC1(C)C(c2ccccc2)=NC(c2cccnc2)=[N+]1[O-]` it is “inactive”. With `CCCCCn1c(=O)c(C(=O)NCc2ccccc2)c(O)c2ccccc21`, the normalized B-score (activity score, 25-100; higher = stronger inhibition) result was “inactive”. The same measure for `COc1ccc(-c2nn(CCC#N)cc2C(=O)Nc2ccc(C(C)=O)cc2)cc1`: “inactive”; for `O=C(Cn1c(=O)n(CC2CS2)c2ccccc21)N1CCCCC1` (stereo not given): “inactive”; for `Nc1ccc(C(=O)N/N=C2/CN3CCC2CC3)cc1`: “inactive”. The same measure for `O=c1[nH]c(=O)n(-c2ccccc2)c(O)c1C=NC12CN3CN(CN(C3)C1)C2`: “inactive”; for `CCOC(=O)C1CN(C)CCC1=O` (stereo not given): “inactive”. In the case of `COc1ccc(-n2c(-c3ccccc3)nc3ccccc3c2=O)cc1`, the normalized B-score (activity score, 25-100; higher = stronger inhibition) result was “inactive”.
